# Unmarked numbers belong to inactive results.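 The calls were made as follows: active = inhibition at or above 50% relative to wild type and mutant plate controls; inactive = inhibition below 50%.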
# Test: inhibitors of Chlamydomonas gravitaxis, primary screen, whole organism, Chlamydomonas reinhardtii, WT vs cilia-less mutant, absorbance, 96-well (AID 463189);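 also: 0% = wild type cc124 cells in DMSO and 100% = ciliumless bld1 mutant cells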
# Details: OD600 absorbance, 2 days, at 10 µM, stronger effect = higher value
row,SMILES,inhibition [%]
1,Clc1cnc(Oc2ccc(Oc3ncc(Cl)cc3Cl)cc2)c(Cl)c1,2.67
2,CC(=O)c1c(O)c(C)c(O)c(Cc2c(O)c3c(c(C(=O)/C=C/c4ccccc4)c2O)OC(C)(C)C=C3)c1O,-7.31
3,C[N+](C)(C)CC#CCN1CCCC1=O,-6.29
4,Fc1ccc(C(OCCN2CCN(CCCc3ccccc3)CC2)c2ccc(F)cc2)cc1,12.7
5,O=C1CCCN1CC#CCN1CCCC1,7.02
6,CCCN1CCc2cccc3c2[C@H]1Cc1ccc(O)c(O)c1-3,0.62
7,O=C(O)C1C2CCC(O2)C1C(=O)O (stereo not drawn),-11.7
8,CCN(CCCl)Cc1ccccc1Br,6.59
9,NC(N)=Nc1ccc2[nH]c3c(c2c1)C[C@@]1(O)[C@H]2Cc4ccc(O)c5c4[C@@]1(CCN2CC1CC1)[C@H]3O5,-0.588
10,N[C@@H](Cn1ccc(=O)[nH]c1=O)C(=O)O,-4.9
11,Clc1cc(I)cc(Cl)c1NC1=NCCN1,9.51
12,O=P(O)(O)C(Cl)(Cl)P(=O)(O)O,8.57
13,CS(=N)(=O)CC[C@H](N)C(=O)O (stereo partly drawn),3.52
14,O=C1NCN(c2ccccc2)C12CCN(CC1COc3ccccc3O1)CC2 (stereo not drawn),6.88
15,Cc1[nH]c2ccc(O)cc2c1CCN,5.71
16,C=CCN1CCC2(C)c3cc(O)ccc3CC1[C@@H]2C (stereo partly drawn),4.21
17,CC[C@@H](CO)NC(=O)[C@@H]1C=C2c3cccc4[nH]cc(c34)C[C@H]2N(C)C1,-0.368
18,O=C(OC1CCN(CCCl)CC1)C(c1ccccc1)c1ccccc1,-11.2
19,NCCc1ccc(S(=O)(=O)F)cc1,0.651

row,SMILES,inhibition [%]
1,Nc1ccc(CCN2CCN(c3cccc(C(F)(F)F)c3)CC2)cc1,40.5
2,Cc1o[nH]c(=O)c1CC(N)C(=O)O (stereo not drawn),5.41
3,NNC(=O)c1ccc(O)cc1,-10.7
4,NCC(CP(=O)(O)O)c1ccc(Cl)cc1 (stereo not drawn),-3.38
5,COC(=O)N1CCN(C(=O)Cc2ccc(Cl)c(Cl)c2)C(CN2CCCC2)C1 (stereo not drawn),-0.837
6,Cc1cccc(C)c1NC1=NCCCS1,6.94
7,CC12CCC3C(CCC4=C(O)C(=O)CCC43C)C1CCC2=O (stereo not drawn),12.9
8,C/C(O)=C(\C#N)C(=O)Nc1cc(Br)ccc1Br,2.1
9,CC[N+](CC)(CC)CC,6.89
10,CN[C@@H](C)[C@H](O)c1ccccc1,-4.11
11,COc1ccc2[nH]cc(CCN)c2c1,3.77
12,O=P1(N(CCCl)CCCl)NCCCO1 (stereo not drawn),-0.869
13,CCCN1CCC[C@@H](c2cccc(O)c2)C1,0.338
14,CC(=O)NBr,10
15,Cn1cnc(CCN)c1,3.08
16,O=C1CC[C@@]2(O)C3Cc4ccc(O)c5c4C2(CCN3CC2CC2)[C@H]1O5 (stereo partly drawn),-3.7
17,CO[C@H]1CC=C2CCN3CCC4=C(CC(=O)OC4)[C@]23C1,0.879
18,CNCCc1ccc(O)c(O)c1,8.08
19,CCCN(CCC)CCc1c[nH]c2ccc(C(N)=O)cc12,-0.498

# From PubChem BioAssay
